Experimental findings from PubChem BioAssay AID1035 (National Center for Advancing Translational Sciences (NCATS), 2008) are described below.

The test can be described thus: HDAC Secondary Assay for qHTS Assay for Epigenetic Modulators. As to conditions: HeLa nuclear extract HDAC activity, fluorogenic substrate, 20 min; at 48 µM; stronger effect = lower value. The text has this:
NIH Molecular Libraries Screening Centers Network [MLSCN] NIH Chemical Genomics Center [NCGC] MLSCN Grant: 1 X01 MH079860-01 Assay Provider: Elisabeth D. Martinez, University of Texas SW Medical Center NCGC Assay Overview: This secondary assay characterizes selected actives identified in the qHTS of the Locus Derepression (LDR) assay (PubChem AID 597). The LDR assay detects the derepression of a GFP reporter that is stably integrated in a region of the genome of murine c127i mammary cells that is presumably silenced. Compounds that cause derepression of the locus to express GFP are identified by enumerating GFP positive cells using a laser-scanning microplate cytometer. […]
NCGC Assay Protocol Summary HeLa nuclear extracts and acetylated profluorescent substrate were incubated with vehicle, 0.5 uM TSA, or 48 uM indicated LDR compound for 20 min at ambient temperature and fluorescence was measured. Background-subtracted activity was expressed as a percent of uninhibited extract. […] For further details, see R.L. Johnson, W. Huang, A. Jadhav, C.P. Austin, J. Inglese, E.D. Martinez, A Quantitative High-Throughput Screen Identifies Potential Epigenetic Modulators of Gene Expression, Analytical Biochemistry (2007), doi: 10.1016/j.ab.2007.12.028

Values without a mark were called inactive. The rule behind the calls is not given here.

On to `CN1CSC(=S)N(C)C1`, for which the remaining HDAC activity was 102%.
